According to PubChem BioAssay AID743279 (National Center for Advancing Translational Sciences (NCATS), 2014):
Among all 360,000 compounds or so, about 17,000 (4.7%) were called active. About 5% were inconclusive and are not listed. Cut-off read from the data, not from the text of the source: active = activity change below about -50%; inconclusive = mostly about -30% to -49%; inactive = weaker than that. Shown is part of a subset that was picked to be rich in actives.

Assay: qHTS for Inhibitors of Inflammasome Signaling: IL-1-beta AlphaLISA Primary Screen
Details: THP-1 LPS/ATP IL-1B secretion, 16 h; at 57.5 µM, hits give low values
Method in brief: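 THP-1 cells pretreated 1 hr with compounds (up to 57.5 uM final), then stimulated with LPS (250 ng/mL final) plus ATP (1.25 mM final); secreted IL-1B measured by AlphaLISA after 16 hr, decreased signal indicating inhibition.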
% is set by controls: 0 for no effect and ±100 for the full control effect.

Activity change, inactive:
O=C(c1cccs1)N1C[C@H](n2cc(C3CC3)nn2)[C@@H](O)C[C@@H]1c1ccccc1 0.261%, CCC1NC(=O)c2cccnc2-n2c1nc1ccc(C)cc1c2=O (stereo not drawn) -3.64%, S=C(NCc1cccnc1)Nc1ccc(Cl)cc1Cl 11%, CCC1=C(OC(=O)N(CC)CC)N2C(=O)OC(=NCC3CC3)[C@]2(C)[C@H]2C1=CC[C@H]1C(=O)N(CC(=O)OC)C(=O)[C@H]12 25%, CN(CC(=O)NCCc1ccc(F)cc1)CC(=O)Nc1ccc(F)c(F)c1F -12.2%, O=c1c2c(nc3n1CCCCC3)sc1c(O)cccc12 24.7%, CCOc1ccc(CC(=O)NC2CCN(Cc3ccccc3)CC2)cc1 0%, CCC(C)Sc1nc2c(c(=O)[nH]c(=O)n2C)n1CC(O)COc1cccc2ccccc12 (stereo not drawn) 23.6%, Cc1ccsc1/C=C1\SC(N2CCOCC2)=NC1=O -26%, O=C(COC(=O)Cn1cnc2ccccc2c1=O)NCc1ccccc1Cl 12.2%, O=C1C2C3C=CC(C3)C2C(=O)N1c1ncc([N+](=O)[O-])s1 (stereo not drawn) 6.51%, Cc1ccc2sc(N(CCN(C)C)C(=O)/C=C/c3cccs3)nc2c1C 6.57%, O=C1CCCN1CCCNC(=S)Nc1ccc(F)c(Cl)c1 4.41%, NNc1cccc(C=Cc2ccccc2)cc1=O -13.4%, COc1ccc(CN2C(=O)C(CC(=O)NCCN3CCOCC3)CC(C(=O)N(C(C)C)C(C)C)=C2C)cc1 (stereo not drawn) 15.9%, Cc1ccccc1CSc1nnc(-c2ccccn2)n1N -29.8%, CCCCCCCNC(=O)C1(CC2CC(c3cccc(Br)c3)=NO2)CCN(C(=O)c2cc(OCC)c(OCC)c(OCC)c2)CC1 (stereo not drawn) -24.2%, O=C(O)CSc1nccn1-c1cccc(Cl)c1 14.2%, CSc1cccc(NC(=O)CSc2ccccc2)c1 -2.08%, CC1CCN(CCCNC(=O)CN2C(=O)CSc3ccc(S(=O)(=O)N4CCCCC4)cc32)CC1 -0.367%, O=C(Nc1ccc2c(c1)OCCO2)C1c2ccccc2OCC(=O)N1Cc1ccccn1 (stereo not drawn) 18.3%, CCc1nc2c(OCCOc3ccccc3)cccn2c1N(C)C(=O)c1cccs1 -18.6%, CCn1ncc(C2=NOC(C(=O)N3CCN(c4ccccc4)CC3)C2)c1C (stereo not drawn) 3.63%, O=C(O)c1ccc(F)c(S(=O)(=O)Nc2ccccc2)c1 0%, COc1ccc(C(C(=O)NCc2ccccc2)n2c(=O)c(-c3ccccc3)nc3ccccc32)cc1 (stereo not drawn) -6.01%, CC1CCCN(CCOCCOc2ccccc2-c2ccccc2)C1 (stereo not drawn) -6.75%, COc1ccc(-n2cnc3cc(NCc4ccco4)ccc32)cc1 -17.9%, Cc1cc(NC(=O)CCC(=O)N(CC(=O)NC2CCCC2)c2ccc(F)cc2)no1 8.19%, Cc1ccc(N2CCN(c3ccc([N+](=O)[O-])cn3)CC2)c(C)c1 -8.34%, Cc1ccccc1NC(=O)CSc1nc2ccc(Nc3nc(N4CCOCC4)nc(N4CCOCC4)n3)cc2s1 0%, Cc1sc2ncnc(N3CCC(C(=O)Nc4ccc(F)cc4Cl)CC3)c2c1C -10.9%, CNc1cncc(-c2cccc(C(=O)N3CCOCC3)c2)n1 -12.2%, COc1cc(C(=O)N2CCN(S(=O)(=O)c3ccc(C(C)C)cc3)CC2)ccc1OCC(=O)N1CCOCC1 -21.1%, COc1ccc(-c2nn(-c3ccccc3)cc2/C=N/Nc2ccccn2)cc1OC 10.4%, COC1=NC2=NCCN2C(OC)=N1 0.792%, O=C(Nc1ccccc1F)c1cc(S(=O)(=O)N2CCCCC2)cs1 6.67%, NS(=O)(=O)c1ccc(NC(=O)COC(=O)CCc2c[nH]c3ccccc23)cc1 0%, CN(C)S(=O)(=O)Oc1ccccc1C(=O)Nc1ccccc1Cl 3.38%, CC1=NNC(=O)C1CCC(=O)N/N=C(\C)c1ccc(Cl)cc1 (stereo not drawn) 6.73%, CCCCc1ccc(S(=O)(=O)NC(=O)C2(C)CCN2C(=O)c2ccccc2)cc1 (stereo not drawn) 48.7%, CCC(C)(C)n1nnnc1C(c1ccc(OC)c(OC)c1)N1CCN(C(=O)c2ccco2)CC1 (stereo not drawn) 1.37%, CC(=O)N1CCN(C(=O)c2cc(-c3ccc(C)o3)nc3ccccc23)CC1 23.1%, COc1ccc(-n2ncc3c2CC(C)(C)CC3NC(=O)CCc2c(C)noc2C)cc1 (stereo not drawn), CCCS(=O)(=O)Nc1ccc(-c2cn3c(n2)SCC3)cc1 -1.84%, O=C(Nc1cccc2c1CCCC2)C1CCN(C(=O)NC2CCCCC2)CC1 15.3%, CCOC(=O)CSc1nnc(CNc2ccc(F)cc2)o1 3.99%, Cc1nc(C(F)(F)F)ccc1C(=O)N1CCC1(C)C(=O)NS(=O)(=O)c1ccc(F)cc1F (stereo not drawn) 20.5%, O=C(NCc1ccccc1)C1CNCC(C(=O)NCc2ccccc2)C1 (stereo not drawn) -14.4%, O=C(COc1ccc(F)cc1)N(CC1=CCS(=O)(=O)C1)c1ccccc1 0.865%, Brc1ccc(OCCn2ccnc2)cc1 -15%, CCN(CC)S(=O)(=O)c1ccc(N2CCOCC2)c(NC(=O)C2COc3ccccc3O2)c1 (stereo not drawn) -0.208%, OCCNc1nc2ccccc2n1-c1ncnc2sc3c(c12)CCC3 20.3%, c1ccc(CNCc2ccc(CNCc3ccccc3)cc2)cc1 -20.3%, Cc1cc([N+](=O)[O-])ccc1NS(=O)(=O)c1ccccc1 26.9%, COc1ccccc1NC(=O)c1cc(Cl)nc2ccccc12 46.4%, CN(CC(=O)NCc1ccncc1)S(=O)(=O)c1ccc(Br)cc1 11.2%, COc1ccc(N2CCC(N3CCN(C)C(CCO)C3)CC2)cc1 (stereo not drawn) 15.4%, O=[N+]([O-])c1ccc(CN2CC(N3CCC(c4ccccc4)CC3)CS2(=O)=O)cc1 (stereo not drawn) -10.2%, COC(=O)c1sccc1NC(=O)COc1ccc(Cl)cc1 -5.02%, CSc1ccc(CNC(=O)C2(C)CCCN2C)cc1 (stereo not drawn) -5.74%, Cc1ccc(-c2csc(NCCc3nc4cc(Cl)c(Cl)cc4n3CCOCCO)n2)cc1 -12.6%, COC(=O)c1ccccc1N=NNc1ccc([N+](=O)[O-])cc1 -18.2%, CCOC(=O)c1[nH]ncc1CN1CCCC(C(=O)c2ccc(OC)cc2C)C1 (stereo not drawn) 0%, CN1C(=O)c2ccc(C(=O)Nc3ccc(Br)cn3)cc2C1=O -0.113%, C=CCn1c2ccccc2c2nnc(SC(CC)C(=O)Nc3nc(C)c(C(=O)OCC)s3)nc21 (stereo not drawn) -24.9%, COc1ccc(Cl)cc1-n1c(C)cc(C(=O)OCC(=O)N2CC(=O)Nc3ccccc32)c1C -23.3%, CC(C)(C)OC(=O)CNC(=O)c1[nH]cnc1C(=O)N[C@@H](CCCCN)C(=O)OC(C)(C)C -12.6%, Cc1ccc2nc(SCC(=O)N3CC(C)OC(C)C3)nc(=O)n2c1 (stereo not drawn) 13.3%, CN(C(=O)c1cccc(NC(=O)Cc2cccc(NC(=O)C3CCCN(C(=O)C4CC4)C3)c2)c1)C1CCC1 (stereo not drawn) 0%, O=C(NN=Cc1ccc([N+](=O)[O-])cc1)C1CC1 -3.03%, CCC(C(=O)Nc1c(C)cccc1C)n1c(-c2cc(C)cs2)nc2ccccc21 (stereo not drawn) -9.28%

Activity change, active:
Cc1nc2sc(C(=O)c3ccccc3)c(N)c2c2c1CCCC2 -96%, COc1ccc(Oc2cn[nH]c2-c2ccc(OC)cc2O)cc1 -82.8%, Cc1cc(NC(=O)/C=C/C(=O)N(CC(=O)NC2CCCC2)c2ccc(F)cc2)no1 -87.8%, Oc1ccc(/C=N/N(Cc2ccccc2)c2ccccc2)cc1 -72.7%, COc1ccc2c(c1OC)C(=O)OC2Nc1nc(-c2ccccc2)cs1 (stereo not drawn) -117%, COc1ccccc1CSc1nc2ccccc2[nH]1 -54.1%, Cc1ccc(-c2csc(NC(=O)C3=COCCO3)n2)cc1C -88.1%, CCc1ccc(NC(=O)Nc2ccncc2)cc1 -73.4%, CN1CCN(c2nc(Nc3ccc(O)cc3)nc3ccccc23)CC1 -96.2%, Cc1ccc(OCC(=O)Nc2ccc(N3CCN(C(=O)c4ccco4)CC3)cc2)c(C)c1 -61.6%, Cc1nc(/N=C(\N)NC(=O)NC2CCCCC2)nc2ccccc12 -104%, COc1ccc(CS(=O)/C(Cl)=C(/Cl)C(=O)Nc2ccc(OC)nc2)cc1 (stereo not drawn) -105%, CC(C)n1cnc2c(Nc3cccc(Cl)c3)nc(N(CCO)CCCO)nc21 -97.4%, COc1ccc(N2CCC(CNC(=S)Nc3c(C)cccc3C)C2)cc1 (stereo not drawn) -82.6%, C[C@@H](NC(=O)OC(C)(C)C)c1nnc(S(=O)(=O)Cc2ccccc2)o1 -70.3%, CSc1ccccc1NC(=O)CN(C)CC(=O)Nc1cccc(Br)c1 -74.1%, CC(C)=C1SC(N2CCN(c3cccc(C)c3)CC2)=NC1=O -56.9%
